# Experimental data published in publication PMC11006913.
# Where a chain is given by its changes, count along the chain named.
# How the values were obtained:
# Assay in all cases: PBM; 200 nM protein, PBS
# Conditions in all cases: dsDNA, one strand shown
# SIX6 [1] = target: T1, SIX6 (Homo sapiens, UniProt O95475 114-200, L167I)
# T1 sequence: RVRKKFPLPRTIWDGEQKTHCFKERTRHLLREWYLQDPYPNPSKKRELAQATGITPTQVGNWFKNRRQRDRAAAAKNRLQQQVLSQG
# SIX6 [2] = target: T2, SIX6 (Homo sapiens, UniProt O95475 114-200, L143V)
# T2 sequence: T1 sequence with L30V, I54L
# HOXC10 [3] = target: HOXC10 (Homo sapiens, UniProt Q9NYD6 254-340)
# HOXC10 (Homo sapiens, UniProt Q9NYD6 254-340), sequence (Q9NYD6 254-340): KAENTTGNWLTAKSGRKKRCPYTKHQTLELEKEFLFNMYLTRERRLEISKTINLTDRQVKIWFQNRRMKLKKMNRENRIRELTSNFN
# SIX6 [4] = target: T3, SIX6 (Homo sapiens, UniProt O95475 114-200, T165P)
# T3 sequence: T1 sequence with T52P, I54L
# SIX6 [5] = target: T4, SIX6 (Homo sapiens, UniProt O95475 114-200, L167M)
# T4 sequence: T1 sequence with I54M
# SIX6 [6] = target: T5, SIX6 (Homo sapiens, UniProt O95475 114-200, L143M)
# T5 sequence: T1 sequence with L30M, I54L
# SIX6 [7] = target: T6, SIX6 (Homo sapiens, UniProt O95475 114-200, L143I)
# T6 sequence: T1 sequence with L30I, I54L
# SIX6 [8] = target: T7, SIX6 (Homo sapiens, UniProt O95475 114-200, T165G)
# T7 sequence: T1 sequence with T52G, I54L
# SIX6 [9] = target: T8, SIX6 (Homo sapiens, UniProt O95475 114-200, T139Q)
# T8 sequence: T1 sequence with T26Q, I54L
# SIX6 [10] = target: T9, SIX6 (Homo sapiens, UniProt O95475 114-200, T165A)
# T9 sequence: T1 sequence with T52A, I54L
# HOXC10 [11] = target: HOXC10 (Homo sapiens, UniProt Q9NYD6 254-340, K271E)
# HOXC10 (Homo sapiens, UniProt Q9NYD6 254-340, K271E), sequence (Q9NYD6 254-340 K271E): as the sequence (Q9NYD6 254-340) above, with K18E counted along it
# SIX6 [12] = target: T10, SIX6 (Homo sapiens, UniProt O95475 114-200, L167V)
# T10 sequence: T1 sequence with I54V
# SIX6 [13] = target: T11, SIX6 (Homo sapiens, UniProt O95475 114-200)
# T11 sequence: T1 sequence with I54L
# SIX6 [14] = target: T12, SIX6 (Homo sapiens, UniProt O95475 114-200, T165I)
# T12 sequence: T1 sequence with T52I, I54L
# NKX2-6 [15] = target: T13, NKX2-6 (Homo sapiens, UniProt A6NCS4 118-204, R150C)
# T13 sequence: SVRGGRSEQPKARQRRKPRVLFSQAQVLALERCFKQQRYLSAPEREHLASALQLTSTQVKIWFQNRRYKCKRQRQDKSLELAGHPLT
# NKX2-6 [16] = target: T14, NKX2-6 (Homo sapiens, UniProt A6NCS4 118-204)
# T14 sequence: T13 sequence with C33R
# NKX3-2 [17] = target: NKX3-2 (Homo sapiens, UniProt P78367 192-278, P234S)
# NKX3-2 (Homo sapiens, UniProt P78367 192-278, P234S), sequence (P78367 192-278 P234S): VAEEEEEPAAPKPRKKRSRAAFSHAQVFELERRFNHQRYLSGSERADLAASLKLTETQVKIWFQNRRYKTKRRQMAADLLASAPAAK
# NKX3-2 [18] = target: NKX3-2 (Homo sapiens, UniProt P78367 192-278)
# NKX3-2 (Homo sapiens, UniProt P78367 192-278), sequence (P78367 192-278): as the sequence (P78367 192-278 P234S) above, with S43P counted along it
# HOXD13 [19] = target: HOXD13 (Homo sapiens, UniProt P35453 263-343)
# HOXD13 (Homo sapiens, UniProt P35453 263-343), sequence (P35453 263-343): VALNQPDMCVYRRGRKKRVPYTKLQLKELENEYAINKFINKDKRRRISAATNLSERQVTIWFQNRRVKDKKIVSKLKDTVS
# HOXD13 [20] = target: HOXD13 (Homo sapiens, UniProt P35453 263-343, T313A)
# HOXD13 (Homo sapiens, UniProt P35453 263-343, T313A), sequence (P35453 263-343 T313A): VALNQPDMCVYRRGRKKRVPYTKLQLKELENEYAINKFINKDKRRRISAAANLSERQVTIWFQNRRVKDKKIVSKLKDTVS
sequence,measurement,setting,value
CGCACGCC,binding signal,SIX6 [1],"8.9 upbm affinity estimate (log intensity, higher = more binding, comparable within an allelic series)"
same,binding signal,SIX6 [2],"8.88 upbm affinity estimate (log intensity, higher = more binding, comparable within an allelic series)"
same,binding signal,HOXC10 [3],"10.1 upbm affinity estimate (log intensity, higher = more binding, comparable within an allelic series)"
same,binding signal,SIX6 [4],"8.83 upbm affinity estimate (log intensity, higher = more binding, comparable within an allelic series)"
same,binding signal,SIX6 [5],"9.01 upbm affinity estimate (log intensity, higher = more binding, comparable within an allelic series)"
same,binding signal,SIX6 [6],"8.91 upbm affinity estimate (log intensity, higher = more binding, comparable within an allelic series)"
same,binding signal,SIX6 [7],"8.97 upbm affinity estimate (log intensity, higher = more binding, comparable within an allelic series)"
same,binding signal,SIX6 [8],"8.9 upbm affinity estimate (log intensity, higher = more binding, comparable within an allelic series)"
same,binding signal,SIX6 [9],"8.93 upbm affinity estimate (log intensity, higher = more binding, comparable within an allelic series)"
same,binding signal,SIX6 [10],"8.87 upbm affinity estimate (log intensity, higher = more binding, comparable within an allelic series)"
same,binding signal,HOXC10 [11],"10 upbm affinity estimate (log intensity, higher = more binding, comparable within an allelic series)"
same,binding signal,SIX6 [12],"8.9 upbm affinity estimate (log intensity, higher = more binding, comparable within an allelic series)"
same,binding signal,SIX6 [13],"8.9 upbm affinity estimate (log intensity, higher = more binding, comparable within an allelic series)"
same,binding signal,SIX6 [14],"8.9 upbm affinity estimate (log intensity, higher = more binding, comparable within an allelic series)"
GCAGGCGC,binding signal,HOXC10 [3],"9.86 upbm affinity estimate (log intensity, higher = more binding, comparable within an allelic series)"
same,binding signal,NKX2-6 [15],"9.36 upbm affinity estimate (log intensity, higher = more binding, comparable within an allelic series)"
same,binding signal,HOXC10 [11],"9.87 upbm affinity estimate (log intensity, higher = more binding, comparable within an allelic series)"
GCCAGCCC,binding signal,SIX6 [1],"8.95 upbm affinity estimate (log intensity, higher = more binding, comparable within an allelic series)"
same,binding signal,SIX6 [2],"8.86 upbm affinity estimate (log intensity, higher = more binding, comparable within an allelic series)"
same,binding signal,SIX6 [4],"8.85 upbm affinity estimate (log intensity, higher = more binding, comparable within an allelic series)"
same,binding signal,SIX6 [5],"9.06 upbm affinity estimate (log intensity, higher = more binding, comparable within an allelic series)"
same,binding signal,SIX6 [6],"9.06 upbm affinity estimate (log intensity, higher = more binding, comparable within an allelic series)"
same,binding signal,SIX6 [7],"8.94 upbm affinity estimate (log intensity, higher = more binding, comparable within an allelic series)"
same,binding signal,SIX6 [8],"9.06 upbm affinity estimate (log intensity, higher = more binding, comparable within an allelic series)"
same,binding signal,SIX6 [9],"9.07 upbm affinity estimate (log intensity, higher = more binding, comparable within an allelic series)"
same,binding signal,SIX6 [10],"9.01 upbm affinity estimate (log intensity, higher = more binding, comparable within an allelic series)"
same,binding signal,SIX6 [12],"8.96 upbm affinity estimate (log intensity, higher = more binding, comparable within an allelic series)"
same,binding signal,SIX6 [13],"8.98 upbm affinity estimate (log intensity, higher = more binding, comparable within an allelic series)"
same,binding signal,SIX6 [14],"9.01 upbm affinity estimate (log intensity, higher = more binding, comparable within an allelic series)"
GCCAGACC,binding signal,SIX6 [1],"9.01 upbm affinity estimate (log intensity, higher = more binding, comparable within an allelic series)"
same,binding signal,SIX6 [2],"8.79 upbm affinity estimate (log intensity, higher = more binding, comparable within an allelic series)"
same,binding signal,SIX6 [4],"8.91 upbm affinity estimate (log intensity, higher = more binding, comparable within an allelic series)"
same,binding signal,SIX6 [5],"9.01 upbm affinity estimate (log intensity, higher = more binding, comparable within an allelic series)"
same,binding signal,SIX6 [6],"8.95 upbm affinity estimate (log intensity, higher = more binding, comparable within an allelic series)"
same,binding signal,SIX6 [7],"8.96 upbm affinity estimate (log intensity, higher = more binding, comparable within an allelic series)"
same,binding signal,SIX6 [8],"9.08 upbm affinity estimate (log intensity, higher = more binding, comparable within an allelic series)"
same,binding signal,SIX6 [9],"9.06 upbm affinity estimate (log intensity, higher = more binding, comparable within an allelic series)"
same,binding signal,SIX6 [10],"9.03 upbm affinity estimate (log intensity, higher = more binding, comparable within an allelic series)"
same,binding signal,SIX6 [12],"8.94 upbm affinity estimate (log intensity, higher = more binding, comparable within an allelic series)"
same,binding signal,SIX6 [13],"9.02 upbm affinity estimate (log intensity, higher = more binding, comparable within an allelic series)"
same,binding signal,SIX6 [14],"8.93 upbm affinity estimate (log intensity, higher = more binding, comparable within an allelic series)"
GTCCTGCA,binding signal,NKX2-6 [16],"9.59 upbm affinity estimate (log intensity, higher = more binding, comparable within an allelic series)"
CCGCCCCC,binding signal,NKX3-2 [17],"10.4 upbm affinity estimate (log intensity, higher = more binding, comparable within an allelic series)"
same,binding signal,NKX3-2 [18],"10.4 upbm affinity estimate (log intensity, higher = more binding, comparable within an allelic series)"
CGCGCGAG,binding signal,HOXD13 [19],"9.48 upbm affinity estimate (log intensity, higher = more binding, comparable within an allelic series)"
same,binding signal,HOXD13 [20],"9.67 upbm affinity estimate (log intensity, higher = more binding, comparable within an allelic series)"
CCGCCGAG,binding signal,NKX2-6 [15],"9.67 upbm affinity estimate (log intensity, higher = more binding, comparable within an allelic series)"
GAGTCGCC,binding signal,NKX2-6 [15],"9.64 upbm affinity estimate (log intensity, higher = more binding, comparable within an allelic series)"
CACGGCTG,binding signal,NKX2-6 [15],"9.52 upbm affinity estimate (log intensity, higher = more binding, comparable within an allelic series)"
AGAGGACC,binding signal,NKX3-2 [17],"11.8 upbm affinity estimate (log intensity, higher = more binding, comparable within an allelic series)"
same,binding signal,NKX3-2 [18],"11.8 upbm affinity estimate (log intensity, higher = more binding, comparable within an allelic series)"
CGGCTAGC,binding signal,HOXC10 [3],"9.98 upbm affinity estimate (log intensity, higher = more binding, comparable within an allelic series)"
same,binding signal,HOXC10 [11],"10 upbm affinity estimate (log intensity, higher = more binding, comparable within an allelic series)"
ACCAAATA,binding signal,HOXC10 [3],"10.8 upbm affinity estimate (log intensity, higher = more binding, comparable within an allelic series)"
CGCCTAGC,binding signal,NKX3-2 [17],"10.6 upbm affinity estimate (log intensity, higher = more binding, comparable within an allelic series)"
same,binding signal,NKX3-2 [18],"10.6 upbm affinity estimate (log intensity, higher = more binding, comparable within an allelic series)"
AGAGCTCT,binding signal,HOXC10 [3],"10 upbm affinity estimate (log intensity, higher = more binding, comparable within an allelic series)"
same,binding signal,HOXC10 [11],"10.1 upbm affinity estimate (log intensity, higher = more binding, comparable within an allelic series)"
